# Assay outcomes deposited in PubChem by several laboratories.
# PP5 inh: inhibitors of human protein phosphatase 5 (PP5). P53041. purified PP5c, OMFP substrate fluorescence. inhibition, % at 6.7 µM. actives 0.18% (n = 320,000). AID 1987;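 active = inhibition above the campaign's mean inhibition across all tested compounds plus 3 SD, cut at about 9.5% in these data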;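 also: 0% = DMSO only and 100% = 100 µM cantharidin control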
# Target sequence (P53041 whole entry, looked up): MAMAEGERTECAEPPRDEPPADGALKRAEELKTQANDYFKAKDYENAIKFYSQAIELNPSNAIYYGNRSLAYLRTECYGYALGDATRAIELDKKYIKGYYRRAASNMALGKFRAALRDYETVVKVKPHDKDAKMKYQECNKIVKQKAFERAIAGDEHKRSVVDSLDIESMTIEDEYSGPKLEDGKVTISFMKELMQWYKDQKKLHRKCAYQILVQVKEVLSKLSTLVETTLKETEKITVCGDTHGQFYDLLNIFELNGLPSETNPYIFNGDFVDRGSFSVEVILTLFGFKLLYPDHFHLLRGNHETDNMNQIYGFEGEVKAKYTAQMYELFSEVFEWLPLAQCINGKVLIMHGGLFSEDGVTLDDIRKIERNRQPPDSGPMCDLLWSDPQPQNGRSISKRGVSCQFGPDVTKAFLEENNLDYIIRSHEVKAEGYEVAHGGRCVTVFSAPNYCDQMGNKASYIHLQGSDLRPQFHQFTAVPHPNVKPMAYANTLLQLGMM
# Rpn11 block: blocks the human proteasome subunit Rpn11; O00487; human 26S proteasome, Ub4-pepOG fluorescence polarization; 20S core pre-blocked with epoxomicin; inhibition, % at 20 µM; actives 0.59% (n = 360,000); AID 588493;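 active = inhibition at 20 µM, scaled to each plate's controls, above about 33%, limit read from the data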
# PP1 inh: PP1-alpha (human) inhibition in PP5 counter-screen; P62136; AID 2235; inhibition, % at 6.7 µM; actives 0.9% (n = 320,000); purified PP1alpha, OMFP fluorescence;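 active = inhibition above the mean inhibition of all tested compounds plus 3 SD, computed separately for each screening campaign, cut at about 15% in these data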
# NadD inh: NadD (S. aureus) enzyme inhibition | inhibition, % at 20 µM | purified NadD enzyme, colorimetric absorbance read-out | actives 0.78% (n = 360,000) | AID 602399; in the data active = inhibition above about 26%
# PREPL inh: inhibitors of human prolyl oligopeptidase-like enzyme PREPL | actives 0.68% (n = 320,000) | AID 2751 | inhibition, % at 5.96 µM | recombinant PREPL, fluorescence polarization activity-based probe | Q4J6C6; in the data active = inhibition above about 43%;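 also: 0% = enzyme with DMSO and 100% = wells lacking enzyme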
# NadD conf: confirmation of Staphylococcus aureus NadD inhibitors; shares compounds with NadD inh; purified S. aureus NadD, colorimetric enzyme assay; inhibition, % at 20 µM; actives 13% (n = 2,000); in the data active = inhibition mostly above about 42%, no sharp cut-off; inactive = mostly below about 42%
# Starred values were filed as active, the others as inactive; / = not tested or not shown. Compounds with a hit are over-represented: about 2.4% of the library has one in this group of screens.
SMILES,PP5 inh,Rpn11 block,PP1 inh,NadD inh,PREPL inh,NadD conf
COc1ccc(OC)c(NC(=S)NCc2ccc(S(N)(=O)=O)cc2)c1,1,-1,-3,-6,2,/
NC(=O)CC(NC(=O)c1ccc(Br)cc1)c1ccc(NCc2ccc(F)c(F)c2)c([N+](=O)[O-])c1 (stereo not drawn),1,15,12,9,5,/
CC1=C(C(=O)Nc2ccccc2C(=O)NCCCOC(C)C)SCCO1,-4,-3,-4,-3,-3,/
O=C(NNc1nc(-c2ccccc2)c2cc(Br)ccc2n1)c1ccc(S(=O)(=O)N2CCOCC2)cc1,2,-2,-5,24,4,/
CCc1ccccc1NC(=O)CSc1nc2n[nH]c(C)c2c(=N)n1-c1ccc(OC)cc1,/,2,/,2,/,/
O=[N+]([O-])c1ccc(Cl)c(S(=O)(=O)Nc2ccc(-c3ccc(N4CCCC4)nn3)cc2)c1,2,7,5,25,-6,/
CCOC(=O)c1sc(NC(=O)c2cccc(S(=O)(=O)N3CCc4ccccc43)c2)c(C#N)c1C,-1,16,-3,36*,-4,4
Cc1ccc(C(=O)N2CCN(C3c4cccc5cccc(c45)C3NS(=O)(=O)c3ccccc3)CC2)cc1 (stereo not drawn),1,6,5,36*,5,19
COc1ccc(OC)c(CCNC(=O)c2ccc3c(=O)[nH]c4c(C(=O)NC(C)C)sc(=S)n4c3c2)c1,2,12,-2,33*,27,13
Clc1ccc(-c2ccc(/C=N/Nc3nncc(-c4ccccc4)n3)o2)cc1,0,3,1,38*,9,13
OC[C@@H]1CN(Cc2ccc3c(c2)OCO3)C[C@H](n2cnc3c(N4CCN(c5ccccc5)CC4)ncnc32)O1,/,1,/,-4,/,/
C=C(C)C1CC=C(C)/C(=N\NC(=O)CNc2cccc3ccccc23)C1 (stereo not drawn),2,3,-7,37*,12,1
CCOC(=O)c1cnc(-n2nc(C)cc2C)nc1Nc1ccc(OC)cc1,0,2,9,9,10,/
COc1ccc2oc(=O)c(-c3csc(Nc4cccc(O)c4)n3)cc2c1,8,20,1,35*,36,59*
Cc1ccc(-c2nsc3c(N4CCC(C(N)=O)CC4)ncnc23)cc1,0,1,2,31*,-1,6
O=C(c1[nH]c(C(F)(F)F)nc1-c1ccccc1)N1CCC(Cc2ccccc2)CC1,/,-5,/,4,/,/
Cc1ccc(Nc2nc(Nc3ccc(C)cc3)nc(SC3=NCCS3)n2)cc1,1,-1,2,30*,8,51*
Cc1c(C(=O)OC/C(O)=C(\C#N)c2nc3ccccc3[nH]2)oc2ccccc12,-2,/,6,10,2,/
O=C(Nc1cccnc1)/C(N=Nc1cccnc1)=C(\O)c1ccccc1,0,5,4,-4,10,/
CC1(C)Cc2c(C#N)c(N3CCN(C(=O)c4ccccc4Cl)CC3)nc(-c3ccco3)c2CS1,4,26,17*,34*,11,1
O=C(Nc1ccn(CCCN(CCCn2ccc(NC(=O)OCc3ccccc3)nc2=O)CCc2cc3ccccc3[nH]2)c(=O)n1)OCc1ccccc1,/,4,/,70*,/,55*
Cc1ccc(N2CC(C(=O)N3CCOCC3)CC2=O)cc1Cl (stereo not drawn),0,0,-7,-1,6,/
O=C1CC(c2ccco2)CC(O)=C1C=NCC1CCNCC1 (stereo not drawn),1,-29,-2,34*,8,6
Oc1ccc(C[C@H]2CN([C@@H](Cc3ccc(O)cc3)CN3CCC[C@@H]3CN3C(=S)NC[C@@H]3Cc3ccccc3)C(=S)N2CCc2ccccc2)cc1,/,-1,/,40*,/,32
CCC1(CC)C(=O)C2=C3C1[C@H](C(=O)OC)C=C(C(=O)OC)C[C@H]3[C@H]1C(=O)N(CC(=O)OC)C(=O)[C@H]1[C@H]2C (stereo partly drawn),2,-11,-4,-4,9,/
SMILES,PP5 inh,Rpn11 block,PP1 inh,NadD inh,PREPL inh,NadD conf
CC(C(=O)O)n1cc(C#N)c(=O)[nH]c1=O (stereo not drawn),/,-12,/,1,/,/
O=C(Nc1cccc(-c2nc3ccccc3s2)c1)c1cc(-n2cnnc2)ccc1Cl,3,8,8,40*,-34,1
O=C(NC(=S)Nn1cnc2c(cnn2-c2ccccc2)c1=O)c1ccc(Oc2ccccc2)cc1,0,-5,-2,42*,-6,5
CC(=O)Nc1ccc(C=NNc2ccc([N+](=O)[O-])cc2S(=O)(=O)Nc2ccccc2C(=O)O)cc1,/,26,/,14,20,/
CCc1nnc(NC(=O)c2cc(S(=O)(=O)N3CCN(c4ccccc4)CC3)ccc2Cl)s1,1,-2,0,31*,-19,29
Cc1ccccc1C(=O)N=c1ccn(-c2nc3ccccc3nc2NS(=O)(=O)c2ccc(F)cc2)cc1,1,5,0,30*,7,56*
O=C(CNc1cccc2ccccc12)N/N=C/C(Br)=C/c1ccccc1,3,8,3,45*,24,24
CCN(CC)c1nc(C(N)=O)cc(-c2ccccc2)n1,3,-12,1,5,20,/
CCOc1ccc(C(=O)Nc2ccc(N3CCCC3)cc2)cc1,1,5,8,35*,25,-4
CCNC(=O)C1CCCN(C(=O)c2cccs2)CC1 (stereo not drawn),/,0,/,1,/,/
O=C(CNCCO)N1CCc2ccccc21,3,-1,-7,-1,1,/
CN(C)c1ccc(/C=N/NC(=O)c2nnn(-c3nonc3N)c2CN(C)c2ccccc2)cc1,1,-4,-4,37*,18,38
N#CCCN(Cc1ccccc1)C(c1ccnc2ccccc12)c1nnnn1-c1ccc2c(c1)OCCO2 (stereo not drawn),/,/,/,9,/,/
CS(=O)(=O)c1ccc2nc(NC(=O)Nc3ccc(Cl)cc3)sc2c1,-2,8,4,12,0,/
CC(C)CC1Nc2ncnc(N3CCCCC3)c2N(Cc2ccccc2)C1=O (stereo not drawn),0,-10,-1,0,-1,/
Cc1cc(C)cc(NC(=O)CCC(=O)Nc2nnc(C(C)C)s2)c1,3,-4,-3,-4,10,/
CCN(C(=O)COC(=O)/C=C/c1ccco1)C1CCCCC1,/,-1,/,5,0,/
CS(=O)(=O)N1CCc2cc(-c3csc(NC(=O)C(c4ccccc4)c4ccccc4)n3)ccc21,1,5,3,30*,1,31
Cc1cc(C)c2cc(CN(Cc3ccc4c(c3)OCO4)Cc3nnnn3Cc3ccco3)c(=O)[nH]c2c1,3,20,8,37*,-31,10
CCN(CC(=O)Nc1ccccc1C(F)(F)F)C(=O)CCS(=O)(=O)c1ccc(C)cc1,-2,-2,-3,-3,35,/
